Targets with a hit are over-represented here; the source holds about 8,800 in all. About 0.5% of all pairs of compound and target were hits. Unmarked numbers belong to inactive results.
Key:
Assay in all cases: log2 fold change, soluble protein after heating vs DMSO (PISA); higher = thermal stabilisation; K562 lysate, 10 uM; active = over 0.2 and 3.5 SD of the protein, either way, in both replicates (recomputed)
alvocidib = compound: CN1CC[C@H](c2c(O)cc(O)c3c(=O)cc(-c4ccccc4Cl)oc23)[C@H](O)C1 [alvocidib]
In short: (§1)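 Quantification was by TMTpro 16plex LC-MS/MS with equalised channel sums, applied to the supernatant after 21,000xg for 90 min. Samples were crude K562 extract at 1 mg/mL protein in PBS pH 7.4 with 1 mM MgCl2, treated with 10 μM compound for 30 min, heated for 3 min across 48°C-58°C, pooled and brought to 0.5% NP-40 at 4°C. Values are log-two fold changes in thermal stability relative to solvent controls, from duplicates.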

Tubastatin A = compound: CN1CCc2c(c3ccccc3n2Cc2ccc(C(=O)NO)cc2)C1 [Tubastatin A]
In short: as §1

[1] = compound: CNC(=O)C1=CC=CC=C1NC2=NC(=NC=C2Cl)NC3=C(C=C(C=C3)N4CCOCC4)OC
In short: as §1

defactinib = compound: CNC(=O)c1ccc(Nc2ncc(C(F)(F)F)c(NCc3nccnc3N(C)S(C)(=O)=O)n2)cc1 [defactinib]
In short: as §1

[2] = compound: CNc1nc(-c2ccc3c(N)n[nH]c3c2)cc(N2C[C@@H](C(=O)NC3CCCCC3)CC[C@H]2C)n1
In short: as §1

encorafenib = compound: COC(=O)N[C@@H](C)CNc1nccc(-c2cn(C(C)C)nc2-c2cc(Cl)cc(NS(C)(=O)=O)c2F)n1 [encorafenib]
In short: as §1

[3] = compound: COC(=O)[C@H](CCSC)NC(=O)C1=C(C=C(C=C1)NC[C@H](CS)N)C2=CC=CC=C2
In short: as §1

alisertib = compound: COc1cc(Nc2ncc3c(n2)-c2ccc(Cl)cc2C(c2c(F)cccc2OC)=NC3)ccc1C(=O)O [alisertib]
In short: as §1

[4] = compound: COc1cc2nc(-c3cc(F)ccc3O)nc(N[C@@H]3CNC[C@H]3C(C)(C)O)c2cc1OC
In short: as §1

gefitinib = compound: COc1cc2ncnc(Nc3ccc(F)c(Cl)c3)c2cc1OCCCN1CCOCC1 [gefitinib]
In short: as §1

lapatinib = compound: CS(=O)(=O)CCNCc1ccc(-c2ccc3ncnc(Nc4ccc(OCc5cccc(F)c5)c(Cl)c4)c3c2)o1 [lapatinib]
In short: as §1

pictilisib = compound: CS(=O)(=O)N1CCN(Cc2cc3nc(-c4cccc5[nH]ncc45)nc(N4CCOCC4)c3s2)CC1 [pictilisib]
In short: as §1

crizotinib = compound: C[C@@H](Oc1cc(-c2cnn(C3CCNCC3)c2)cnc1N)c1c(Cl)ccc(F)c1Cl [crizotinib]
In short: as §1

[5] = compound: C[C@H](C1=CC=C(C=C1)C(=O)NC2=C3C=CNC3=NC=C2)N
In short: as §1

duvelisib = compound: C[C@H](Nc1ncnc2nc[nH]c12)c1cc2cccc(Cl)c2c(=O)n1-c1ccccc1 [duvelisib]
In short: as §1

gandotinib = compound: Cc1cc(Nc2cc(CN3CCOCC3)c3nc(C)c(Cc4ccc(Cl)cc4F)n3n2)n[nH]1 [gandotinib]
In short: as §1

tozasertib = compound: Cc1cc(Nc2cc(N3CCN(C)CC3)nc(Sc3ccc(NC(=O)C4CC4)cc3)n2)n[nH]1 [tozasertib]
In short: as §1

doramapimod = compound: Cc1ccc(-n2nc(C(C)(C)C)cc2NC(=O)Nc2ccc(OCCN3CCOCC3)c3ccccc23)cc1 [doramapimod]
In short: as §1

bafetinib = compound: Cc1ccc(NC(=O)c2ccc(CN3CC[C@H](N(C)C)C3)c(C(F)(F)F)c2)cc1Nc1nccc(-c2cncnc2)n1 [bafetinib]
In short: as §1

[6] = compound: Cc1cccc(CC(=O)N2CCc3c2ccc(-c2cn(C)c4ncnc(N)c24)c3F)n1
In short: as §1

Sequence of UniProt Q8IZP0 (Q8IZP0 whole entry, looked up): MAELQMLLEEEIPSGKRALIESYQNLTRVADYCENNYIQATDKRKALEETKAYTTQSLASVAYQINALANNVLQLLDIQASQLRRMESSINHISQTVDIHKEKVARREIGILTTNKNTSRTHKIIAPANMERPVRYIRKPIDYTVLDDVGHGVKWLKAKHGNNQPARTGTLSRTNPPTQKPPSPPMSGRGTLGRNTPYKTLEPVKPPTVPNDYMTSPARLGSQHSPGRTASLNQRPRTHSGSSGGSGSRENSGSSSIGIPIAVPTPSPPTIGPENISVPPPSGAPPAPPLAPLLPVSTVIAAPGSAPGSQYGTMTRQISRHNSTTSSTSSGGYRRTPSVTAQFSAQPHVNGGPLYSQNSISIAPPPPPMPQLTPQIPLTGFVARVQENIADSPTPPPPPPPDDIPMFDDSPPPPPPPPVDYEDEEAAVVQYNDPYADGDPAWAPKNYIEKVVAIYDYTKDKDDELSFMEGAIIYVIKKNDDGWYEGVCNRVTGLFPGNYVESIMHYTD
Sequence of UniProt P33121 (P33121 whole entry, looked up): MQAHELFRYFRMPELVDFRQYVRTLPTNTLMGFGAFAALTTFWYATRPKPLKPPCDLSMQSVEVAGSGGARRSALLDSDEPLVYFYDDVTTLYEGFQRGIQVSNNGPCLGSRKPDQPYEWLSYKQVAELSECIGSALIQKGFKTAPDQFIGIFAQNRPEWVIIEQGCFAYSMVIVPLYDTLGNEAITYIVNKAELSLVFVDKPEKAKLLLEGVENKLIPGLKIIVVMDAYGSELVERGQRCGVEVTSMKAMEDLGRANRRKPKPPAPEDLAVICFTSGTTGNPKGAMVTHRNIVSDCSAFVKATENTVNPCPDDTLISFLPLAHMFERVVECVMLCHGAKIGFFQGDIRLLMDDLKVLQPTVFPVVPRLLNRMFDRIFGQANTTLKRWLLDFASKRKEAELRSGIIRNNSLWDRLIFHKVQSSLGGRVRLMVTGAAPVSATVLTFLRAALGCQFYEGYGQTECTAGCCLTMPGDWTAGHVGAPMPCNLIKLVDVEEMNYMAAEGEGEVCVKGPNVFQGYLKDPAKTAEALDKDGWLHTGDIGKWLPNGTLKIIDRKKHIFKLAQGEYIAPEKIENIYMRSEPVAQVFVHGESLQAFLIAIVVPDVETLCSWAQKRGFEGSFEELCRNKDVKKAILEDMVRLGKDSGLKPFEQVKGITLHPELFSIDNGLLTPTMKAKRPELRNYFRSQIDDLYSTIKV
Sequence of UniProt P11310 (P11310 whole entry, looked up): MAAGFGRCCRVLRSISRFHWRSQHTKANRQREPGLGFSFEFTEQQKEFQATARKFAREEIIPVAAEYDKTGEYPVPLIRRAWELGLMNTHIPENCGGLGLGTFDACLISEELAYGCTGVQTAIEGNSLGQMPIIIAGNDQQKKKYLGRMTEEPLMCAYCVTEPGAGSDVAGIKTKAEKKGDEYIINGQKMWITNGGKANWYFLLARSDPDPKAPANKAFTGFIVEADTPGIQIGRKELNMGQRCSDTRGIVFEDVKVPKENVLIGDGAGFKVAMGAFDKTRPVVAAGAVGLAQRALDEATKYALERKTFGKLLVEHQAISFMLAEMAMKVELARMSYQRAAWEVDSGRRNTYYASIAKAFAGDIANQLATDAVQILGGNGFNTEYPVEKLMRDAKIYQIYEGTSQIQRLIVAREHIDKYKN
Sequence of UniProt Q9ULX6 (Q9ULX6 whole entry, looked up): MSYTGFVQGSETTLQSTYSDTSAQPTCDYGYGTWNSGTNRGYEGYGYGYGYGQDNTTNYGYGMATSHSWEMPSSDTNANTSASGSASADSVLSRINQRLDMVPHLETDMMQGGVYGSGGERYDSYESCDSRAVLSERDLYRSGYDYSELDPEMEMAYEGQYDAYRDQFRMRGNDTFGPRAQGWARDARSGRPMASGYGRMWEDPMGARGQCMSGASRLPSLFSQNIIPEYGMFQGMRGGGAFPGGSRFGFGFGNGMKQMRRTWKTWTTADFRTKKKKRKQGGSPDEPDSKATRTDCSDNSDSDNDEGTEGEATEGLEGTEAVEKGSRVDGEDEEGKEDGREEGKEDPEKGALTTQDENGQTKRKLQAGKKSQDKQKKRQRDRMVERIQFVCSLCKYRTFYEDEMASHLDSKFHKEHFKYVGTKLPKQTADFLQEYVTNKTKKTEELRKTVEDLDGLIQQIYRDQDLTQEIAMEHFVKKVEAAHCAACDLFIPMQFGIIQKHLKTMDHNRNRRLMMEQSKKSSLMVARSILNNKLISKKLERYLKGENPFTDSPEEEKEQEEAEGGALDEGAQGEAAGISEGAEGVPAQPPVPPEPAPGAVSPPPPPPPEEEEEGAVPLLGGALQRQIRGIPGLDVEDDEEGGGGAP
Sequence of UniProt P05091 (P05091 whole entry, looked up): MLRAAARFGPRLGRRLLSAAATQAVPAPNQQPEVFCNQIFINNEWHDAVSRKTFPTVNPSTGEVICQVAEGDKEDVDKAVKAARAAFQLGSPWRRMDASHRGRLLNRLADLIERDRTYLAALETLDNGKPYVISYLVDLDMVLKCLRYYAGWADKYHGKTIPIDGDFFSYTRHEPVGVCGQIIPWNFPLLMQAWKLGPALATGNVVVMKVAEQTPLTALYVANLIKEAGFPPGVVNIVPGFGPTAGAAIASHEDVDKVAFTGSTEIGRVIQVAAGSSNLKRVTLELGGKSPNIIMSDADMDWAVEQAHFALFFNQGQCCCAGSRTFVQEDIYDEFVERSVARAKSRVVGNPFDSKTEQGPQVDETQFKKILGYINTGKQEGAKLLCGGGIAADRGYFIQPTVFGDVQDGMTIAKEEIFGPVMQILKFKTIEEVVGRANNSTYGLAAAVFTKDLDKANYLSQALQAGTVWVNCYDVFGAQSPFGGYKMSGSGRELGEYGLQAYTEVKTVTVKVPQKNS
Sequence of UniProt Q92974 (Q92974 whole entry, looked up): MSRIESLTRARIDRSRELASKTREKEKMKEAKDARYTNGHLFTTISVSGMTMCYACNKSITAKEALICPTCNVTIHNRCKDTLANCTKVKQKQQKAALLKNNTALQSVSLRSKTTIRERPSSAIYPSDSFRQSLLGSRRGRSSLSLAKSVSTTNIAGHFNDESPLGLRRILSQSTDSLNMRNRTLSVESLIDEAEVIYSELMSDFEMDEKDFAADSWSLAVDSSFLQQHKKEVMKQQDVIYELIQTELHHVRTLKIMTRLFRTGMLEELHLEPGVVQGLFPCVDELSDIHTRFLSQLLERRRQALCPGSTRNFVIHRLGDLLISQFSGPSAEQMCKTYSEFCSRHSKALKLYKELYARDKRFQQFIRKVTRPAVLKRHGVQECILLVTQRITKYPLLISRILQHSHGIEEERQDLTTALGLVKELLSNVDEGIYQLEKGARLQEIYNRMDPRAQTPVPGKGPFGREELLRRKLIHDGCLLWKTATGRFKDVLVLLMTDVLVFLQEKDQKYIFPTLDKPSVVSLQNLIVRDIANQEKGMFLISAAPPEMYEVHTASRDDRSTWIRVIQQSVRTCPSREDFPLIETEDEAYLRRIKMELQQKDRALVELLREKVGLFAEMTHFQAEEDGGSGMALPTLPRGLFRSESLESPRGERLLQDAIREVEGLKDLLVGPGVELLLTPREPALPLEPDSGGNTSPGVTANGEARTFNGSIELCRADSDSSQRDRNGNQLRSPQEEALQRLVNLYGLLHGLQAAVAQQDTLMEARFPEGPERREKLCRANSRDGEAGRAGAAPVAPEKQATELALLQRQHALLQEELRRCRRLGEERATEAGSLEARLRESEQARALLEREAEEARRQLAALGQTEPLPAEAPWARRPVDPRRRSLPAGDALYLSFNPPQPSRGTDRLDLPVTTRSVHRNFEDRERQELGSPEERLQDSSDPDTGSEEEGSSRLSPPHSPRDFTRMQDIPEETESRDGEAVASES
Sequence of UniProt Q9BVK2 (Q9BVK2 whole entry, looked up): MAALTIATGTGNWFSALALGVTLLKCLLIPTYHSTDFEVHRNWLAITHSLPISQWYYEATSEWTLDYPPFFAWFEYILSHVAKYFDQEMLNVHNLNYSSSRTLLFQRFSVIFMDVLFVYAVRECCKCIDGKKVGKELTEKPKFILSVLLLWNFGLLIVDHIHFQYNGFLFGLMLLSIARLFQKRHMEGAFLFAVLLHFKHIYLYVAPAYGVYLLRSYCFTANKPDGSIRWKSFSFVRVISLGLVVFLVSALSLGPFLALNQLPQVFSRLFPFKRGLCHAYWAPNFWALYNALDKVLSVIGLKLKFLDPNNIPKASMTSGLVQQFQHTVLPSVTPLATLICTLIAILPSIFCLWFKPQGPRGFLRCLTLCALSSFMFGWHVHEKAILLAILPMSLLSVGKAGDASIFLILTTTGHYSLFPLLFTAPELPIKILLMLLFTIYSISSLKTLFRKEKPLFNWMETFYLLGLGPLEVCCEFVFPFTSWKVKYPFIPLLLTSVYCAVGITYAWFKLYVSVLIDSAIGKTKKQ
Sequence of UniProt Q9Y4X0 (Q9Y4X0 whole entry, looked up): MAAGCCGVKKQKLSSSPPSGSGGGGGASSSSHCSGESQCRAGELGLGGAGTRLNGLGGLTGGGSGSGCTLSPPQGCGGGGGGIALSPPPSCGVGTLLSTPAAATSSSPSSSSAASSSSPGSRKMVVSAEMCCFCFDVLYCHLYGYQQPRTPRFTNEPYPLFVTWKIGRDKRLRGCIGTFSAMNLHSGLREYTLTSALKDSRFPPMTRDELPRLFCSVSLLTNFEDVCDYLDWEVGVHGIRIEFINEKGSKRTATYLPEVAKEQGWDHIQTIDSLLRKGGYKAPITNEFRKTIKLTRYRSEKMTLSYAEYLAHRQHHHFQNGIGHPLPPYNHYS
Sequence of UniProt Q5VST6 (Q5VST6 whole entry, looked up): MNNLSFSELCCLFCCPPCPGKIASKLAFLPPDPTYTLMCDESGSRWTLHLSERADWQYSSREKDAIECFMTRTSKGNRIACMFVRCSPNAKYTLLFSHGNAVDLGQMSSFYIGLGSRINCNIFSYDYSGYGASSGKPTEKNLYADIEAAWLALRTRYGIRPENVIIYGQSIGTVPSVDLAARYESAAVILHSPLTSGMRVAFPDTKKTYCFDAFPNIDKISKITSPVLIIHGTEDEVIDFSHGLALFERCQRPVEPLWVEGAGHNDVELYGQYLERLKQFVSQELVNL

Target	log2 fold change (alvocidib)	log2 fold change (Tubastatin A)	log2 fold change [1]	log2 fold change (defactinib)	log2 fold change [2]	log2 fold change (encorafenib)	log2 fold change [3]	log2 fold change (alisertib)	log2 fold change [4]	log2 fold change (gefitinib)	log2 fold change (lapatinib)	log2 fold change (pictilisib)	log2 fold change (crizotinib)	log2 fold change [5]	log2 fold change (duvelisib)	log2 fold change (gandotinib)	log2 fold change (tozasertib)	log2 fold change (doramapimod)	log2 fold change (bafetinib)	log2 fold change [6]
ACSL1 (UniProt P33121)	0.02	-0.169	0.001	0.096	-0.062	0.007	-0.052	0.057	-0.08	-0.036	-0.03	-0.094	-0.115	0.021	0.043	-0.049	0.033	0.053	-0.038	0.061
AP3D1 isoform 5 (UniProt O14617)	-0.02	-0.048	0.018	0.033	0.03	0.026	-0.028	-0.009	0.004	-0.014	0.008	0.01	-0.02	-0.061	0.023	0.05	0.019	0.059	-0.042	0.081
AMMECR1 (UniProt Q9Y4X0)	-0.014	0.022	0.02	0.02	0.003	0.02	-0.01	-0.031	0.011	-0.019	0.005	-0.013	-0.011	-0.027	0.022	-0.019	0.039	-0.009	-0.04	0.037
ABHD17B (UniProt Q5VST6)	0	-0.016	-0.003	0.064	-0.099	0.059	-0.642 (active)	0.06	-0.011	0.043	0.075	-0.076	-0.051	0.01	0.026	-0.012	-0.513 (active)	-0.026	0.01	0.183
AKAP8L (UniProt Q9ULX6)	-0.003	-0.183	0.008	0.003	-0.109	0.059	-0.032	0.043	0.011	0.009	0.017	-0.018	0.053	-0.05	0.038	0.033	0	-0.153	0.016	0.011
ABL2 (UniProt P42684)	0.007	-0.04	0.082	0.066	-0.108	0.092	-0.068	-0.123	-0.009	-0.176	-0.053	-0.029	0.367	-0.216	0.079	0.228	0.273	-0.04	0.439	0
AKAP11 (UniProt Q9UKA4)	0.032	0.026	0.001	0.093	-0.01	-0.03	0.144	-0.022	-0.119	-0.114	0.021	-0.08	0.025	-0.02	0.015	-0.176	0.061	-0.036	-0.084	-0.005
ARHGEF2 (UniProt Q92974)	-0.009	-0.081	0.047	-0.004	0.058	0.07	0.071	0.018	-0.005	0.007	0.014	0.005	-0.016	0.006	-0.017	0.025	0.018	0.089	-0.045	0.04
ALG8 (UniProt Q9BVK2)	0.004	-0.118	-0.007	0.001	-0.012	0.04	-0.09	0.076	-0.019	0.103	-0.043	-0.043	0.017	-0.211	-0.013	0	0.116	-0.06	-0.08	0.087
ANAPC7 (UniProt Q9UJX3)	0.011	-0.1	0.036	0.014	-0.03	0.026	0.002	-0.001	0.005	0.017	-0.017	0.002	-0.029	-0.009	-0.018	-0.042	-0.019	0.023	-0.036	0.002
ADD1 isoform 3 (UniProt P35611)	0.016	0.007	-0.013	0.015	0.031	0.004	-0.034	0.03	0.006	-0.01	-0.017	0.003	0.014	-0.011	0.014	-0.001	-0.002	0.002	0.002	-0.019
ACAA1 (UniProt P09110)	-0.027	0.043	0.008	0.008	0.093	-0.021	0.012	-0.035	0.01	0.015	0.017	-0.005	0.014	-0.015	-0.014	0.056	-0.043	-0.001	0.045	-0.011
ABI1 isoform 9 (UniProt Q8IZP0)	-0.096	0.053	0.005	-0.038	0.025	0.003	-0.057	-0.02	0.018	-0.015	0.011	-0.048	-0.006	-0.26 (active)	0.01	0.13	0.008	-0.015	0.08	0.163
ARMCX5 (UniProt Q6P1M9)	0.029	-0.105	0.067	0.014	-0.012	0.045	0.023	-0.003	0.035	0.035	-0.033	0.04		-0.001	-0.114	0.001	0.032		-0.104	0.078
ALDH2 (UniProt P05091)	0.059	-0.006	0.437 (active)	-0.03	-0.051	0.006	-0.03	0.037	-0.016	0.014	0	0	-0.02	-0.012	-0.03	0.011	0.023	-0.023	0.017	-0.077
ACADM isoform 2 (UniProt P11310)	-0.022	-0.012	0.046	-0.01	0.386 (active)	-0.032	0.13	0.062	0.09	-0.024	-0.007	-0.009	-0.042	-0.007	-0.007	0.029	0.029	-0.03	0.024	-0.01
